# From the supplement of paper PMC10849652
# The full data set covers some 7,900 targets. This sample favours those with a hit. About 0.6% of all pairs of compound and target were hits. Values without a mark were called inactive.
# Compound: Cc1nc(Nc2ncc(C(=O)Nc3c(C)cccc3Cl)s2)cc(N2CCN(CCO)CC2)n1 [dasatinib]
# Assay: log2 fold change, soluble protein after heating vs DMSO (PISA); higher = thermal stabilisation; K562 cells, 10 uM, 30 min; active = over 0.2 and 3.5 SD of the protein, either way, in both replicates (recomputed)
# Outline: (§1)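 Thermal stability values are relative to control samples and come from duplicates. They are expressed as log2 fold changes. For measurement, K562 cells (2×10^6 cells/mL) received 10 μM compound for 30 min, and aliquots were heated for 3 min over 48°C-58°C, pooled, and extracted at 4°C in PBS with 0.5% NP-40. Soluble protein, the supernatant after 21,000xg for 90 min, was quantified by TMTpro 16plex LC-MS/MS with equalised channel sums.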
# UniProt P27448, sequence (P27448 whole entry, looked up): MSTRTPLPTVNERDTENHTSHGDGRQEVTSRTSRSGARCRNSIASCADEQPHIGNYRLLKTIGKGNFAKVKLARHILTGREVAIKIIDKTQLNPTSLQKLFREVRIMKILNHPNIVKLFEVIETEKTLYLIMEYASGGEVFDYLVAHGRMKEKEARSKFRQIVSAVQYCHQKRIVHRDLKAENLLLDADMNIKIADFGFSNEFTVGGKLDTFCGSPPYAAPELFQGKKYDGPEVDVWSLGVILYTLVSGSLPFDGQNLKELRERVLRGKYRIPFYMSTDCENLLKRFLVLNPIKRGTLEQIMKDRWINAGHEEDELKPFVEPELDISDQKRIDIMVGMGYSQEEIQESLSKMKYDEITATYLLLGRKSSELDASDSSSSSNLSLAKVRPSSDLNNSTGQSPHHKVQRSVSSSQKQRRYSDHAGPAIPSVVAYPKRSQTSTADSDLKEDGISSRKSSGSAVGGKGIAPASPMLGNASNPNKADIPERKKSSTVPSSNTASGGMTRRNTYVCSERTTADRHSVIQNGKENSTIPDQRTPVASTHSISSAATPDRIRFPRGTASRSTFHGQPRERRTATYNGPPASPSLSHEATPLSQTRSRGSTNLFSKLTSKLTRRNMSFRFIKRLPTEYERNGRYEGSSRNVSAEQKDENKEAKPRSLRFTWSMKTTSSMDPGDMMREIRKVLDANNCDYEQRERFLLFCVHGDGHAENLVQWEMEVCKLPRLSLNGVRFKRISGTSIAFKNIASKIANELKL
# UniProt Q86WA8, sequence (Q86WA8 whole entry, looked up): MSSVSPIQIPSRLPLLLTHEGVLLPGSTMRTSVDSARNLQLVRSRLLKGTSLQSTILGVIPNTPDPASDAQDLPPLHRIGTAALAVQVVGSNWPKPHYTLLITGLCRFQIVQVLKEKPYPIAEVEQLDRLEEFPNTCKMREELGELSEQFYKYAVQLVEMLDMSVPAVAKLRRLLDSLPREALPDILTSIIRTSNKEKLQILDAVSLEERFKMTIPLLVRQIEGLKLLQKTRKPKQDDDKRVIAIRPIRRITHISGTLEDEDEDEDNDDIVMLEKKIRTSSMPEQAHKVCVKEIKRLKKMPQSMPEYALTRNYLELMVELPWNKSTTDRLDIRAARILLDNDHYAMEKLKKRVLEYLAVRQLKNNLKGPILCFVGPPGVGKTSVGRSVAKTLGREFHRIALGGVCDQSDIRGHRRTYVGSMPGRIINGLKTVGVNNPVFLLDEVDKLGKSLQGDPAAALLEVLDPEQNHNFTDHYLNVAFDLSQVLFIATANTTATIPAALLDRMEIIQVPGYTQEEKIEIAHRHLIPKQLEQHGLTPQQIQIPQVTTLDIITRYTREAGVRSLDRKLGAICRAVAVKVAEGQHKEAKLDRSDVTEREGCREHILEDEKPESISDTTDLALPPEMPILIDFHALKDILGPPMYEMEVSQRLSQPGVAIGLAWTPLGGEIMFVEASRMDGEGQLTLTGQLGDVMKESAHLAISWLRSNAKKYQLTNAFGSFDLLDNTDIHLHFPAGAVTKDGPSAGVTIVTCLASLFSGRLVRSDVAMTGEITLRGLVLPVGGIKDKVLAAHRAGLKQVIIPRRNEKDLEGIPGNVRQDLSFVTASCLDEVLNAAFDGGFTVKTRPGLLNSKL
# UniProt Q8IYU8, sequence (Q8IYU8 whole entry, looked up): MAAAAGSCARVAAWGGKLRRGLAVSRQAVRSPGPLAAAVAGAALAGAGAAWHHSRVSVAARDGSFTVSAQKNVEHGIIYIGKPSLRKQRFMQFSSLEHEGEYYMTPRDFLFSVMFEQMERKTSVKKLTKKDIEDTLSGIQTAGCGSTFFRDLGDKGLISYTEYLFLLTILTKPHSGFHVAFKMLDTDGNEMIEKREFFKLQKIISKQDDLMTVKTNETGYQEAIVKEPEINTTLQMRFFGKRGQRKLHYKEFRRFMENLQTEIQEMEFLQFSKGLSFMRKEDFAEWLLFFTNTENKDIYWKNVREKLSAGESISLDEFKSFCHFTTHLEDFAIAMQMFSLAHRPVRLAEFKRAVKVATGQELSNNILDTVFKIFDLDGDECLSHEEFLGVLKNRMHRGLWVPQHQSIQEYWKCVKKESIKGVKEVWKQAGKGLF
# UniProt Q9H1H9, sequence (Q9H1H9 whole entry, looked up): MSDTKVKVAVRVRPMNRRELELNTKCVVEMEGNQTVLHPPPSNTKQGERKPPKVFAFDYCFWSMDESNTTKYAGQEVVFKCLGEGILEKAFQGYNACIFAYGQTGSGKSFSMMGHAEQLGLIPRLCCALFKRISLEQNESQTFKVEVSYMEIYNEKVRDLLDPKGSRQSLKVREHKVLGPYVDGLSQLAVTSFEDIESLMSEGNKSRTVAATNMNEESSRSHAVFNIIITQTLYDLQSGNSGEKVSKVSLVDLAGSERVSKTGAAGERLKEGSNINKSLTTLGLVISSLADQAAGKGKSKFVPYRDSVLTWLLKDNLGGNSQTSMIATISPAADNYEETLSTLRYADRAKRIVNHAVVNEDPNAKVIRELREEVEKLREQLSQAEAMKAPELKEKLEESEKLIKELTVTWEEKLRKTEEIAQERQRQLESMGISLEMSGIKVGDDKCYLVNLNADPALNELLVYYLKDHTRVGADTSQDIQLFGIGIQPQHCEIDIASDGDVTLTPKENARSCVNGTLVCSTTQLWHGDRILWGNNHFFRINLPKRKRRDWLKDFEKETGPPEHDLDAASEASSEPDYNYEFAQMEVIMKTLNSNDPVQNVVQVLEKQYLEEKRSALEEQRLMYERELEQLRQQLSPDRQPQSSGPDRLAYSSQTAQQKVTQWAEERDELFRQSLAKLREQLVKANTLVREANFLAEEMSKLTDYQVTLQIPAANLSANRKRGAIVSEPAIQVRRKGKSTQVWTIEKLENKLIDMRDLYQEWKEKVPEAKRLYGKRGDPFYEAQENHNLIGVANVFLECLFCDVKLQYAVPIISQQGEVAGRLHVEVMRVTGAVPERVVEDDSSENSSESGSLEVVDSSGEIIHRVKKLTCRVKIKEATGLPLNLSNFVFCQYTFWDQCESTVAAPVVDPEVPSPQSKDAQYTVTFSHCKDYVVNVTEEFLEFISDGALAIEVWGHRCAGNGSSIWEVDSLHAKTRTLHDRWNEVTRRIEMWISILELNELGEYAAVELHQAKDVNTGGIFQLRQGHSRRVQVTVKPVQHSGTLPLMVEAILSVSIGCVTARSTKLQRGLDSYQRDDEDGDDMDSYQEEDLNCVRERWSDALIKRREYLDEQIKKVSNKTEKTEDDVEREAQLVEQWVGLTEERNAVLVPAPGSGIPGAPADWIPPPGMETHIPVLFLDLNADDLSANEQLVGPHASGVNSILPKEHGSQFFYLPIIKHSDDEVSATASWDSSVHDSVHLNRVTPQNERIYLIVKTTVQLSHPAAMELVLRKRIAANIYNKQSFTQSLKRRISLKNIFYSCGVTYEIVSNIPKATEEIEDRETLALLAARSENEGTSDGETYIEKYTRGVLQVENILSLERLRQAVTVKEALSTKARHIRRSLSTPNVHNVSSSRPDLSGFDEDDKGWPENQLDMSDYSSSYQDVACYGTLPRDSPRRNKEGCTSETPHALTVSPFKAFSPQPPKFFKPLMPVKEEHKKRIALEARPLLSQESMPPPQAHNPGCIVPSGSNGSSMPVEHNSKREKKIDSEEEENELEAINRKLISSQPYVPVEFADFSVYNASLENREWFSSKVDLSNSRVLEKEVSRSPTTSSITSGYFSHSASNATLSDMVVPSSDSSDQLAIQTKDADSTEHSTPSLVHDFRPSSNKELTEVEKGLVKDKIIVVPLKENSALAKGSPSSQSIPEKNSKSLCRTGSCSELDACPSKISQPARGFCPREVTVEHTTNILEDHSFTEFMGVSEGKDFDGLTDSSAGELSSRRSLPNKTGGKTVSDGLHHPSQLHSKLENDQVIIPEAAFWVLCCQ
# UniProt P46734, sequence (P46734 whole entry, looked up): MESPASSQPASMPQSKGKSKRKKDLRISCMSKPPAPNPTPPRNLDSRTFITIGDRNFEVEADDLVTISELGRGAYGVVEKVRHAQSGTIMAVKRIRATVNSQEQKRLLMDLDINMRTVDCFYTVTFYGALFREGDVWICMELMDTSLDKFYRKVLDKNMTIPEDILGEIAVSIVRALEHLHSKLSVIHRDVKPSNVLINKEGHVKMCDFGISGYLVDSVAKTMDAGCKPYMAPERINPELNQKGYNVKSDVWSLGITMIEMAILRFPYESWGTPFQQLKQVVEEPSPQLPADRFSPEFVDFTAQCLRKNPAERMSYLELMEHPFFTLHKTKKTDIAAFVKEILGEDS
# UniProt Q96A72, sequence (Q96A72 whole entry, looked up): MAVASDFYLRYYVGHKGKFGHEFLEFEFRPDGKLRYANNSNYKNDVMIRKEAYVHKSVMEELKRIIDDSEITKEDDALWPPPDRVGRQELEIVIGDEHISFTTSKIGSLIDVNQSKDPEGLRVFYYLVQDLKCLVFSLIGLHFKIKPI
# UniProt P49006, sequence (P49006 whole entry, looked up): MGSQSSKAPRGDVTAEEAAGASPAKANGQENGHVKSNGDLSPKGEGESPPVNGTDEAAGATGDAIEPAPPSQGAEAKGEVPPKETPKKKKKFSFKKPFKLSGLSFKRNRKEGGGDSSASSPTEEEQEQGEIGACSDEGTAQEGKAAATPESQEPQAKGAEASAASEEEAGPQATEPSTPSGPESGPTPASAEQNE
# UniProt Q9Y383, sequence (Q9Y383 whole entry, looked up): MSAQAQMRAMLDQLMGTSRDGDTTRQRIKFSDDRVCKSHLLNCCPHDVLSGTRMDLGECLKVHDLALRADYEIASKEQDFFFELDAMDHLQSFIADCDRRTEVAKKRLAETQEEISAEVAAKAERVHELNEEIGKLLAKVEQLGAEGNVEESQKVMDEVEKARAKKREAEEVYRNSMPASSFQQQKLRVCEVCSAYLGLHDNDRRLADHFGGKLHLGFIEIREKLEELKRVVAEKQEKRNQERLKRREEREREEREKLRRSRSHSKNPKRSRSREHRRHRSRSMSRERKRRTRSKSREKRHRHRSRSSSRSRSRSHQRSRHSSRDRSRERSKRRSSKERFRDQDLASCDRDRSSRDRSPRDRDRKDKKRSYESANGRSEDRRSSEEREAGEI
row,Target,log2 fold change
1,LUC7L2 (UniProt Q9Y383),-0.01
2,ILF3 isoform 7 (UniProt Q12906),0.155
3,MAGOHB (UniProt Q96A72),0.007
4,KDM5D isoform 3 (UniProt Q9BY66),-0.289
5,LIMD1 (UniProt Q9UGP4),0.001
6,MED1 (UniProt Q15648),0.037
7,MCL1 (UniProt Q07820),0.068
8,LIMA1 isoform 4 (UniProt Q9UHB6),0.179
9,LMBRD1 (UniProt Q9NUN5),0.064
10,KIF13A (UniProt Q9H1H9),-0.044
11,MARCKSL1 (UniProt P49006),0.062
12,LARP4 isoform 4 (UniProt Q71RC2),0
13,KIF21A isoform 4 (UniProt Q7Z4S6),-0.193
14,LEMD3 (UniProt Q9Y2U8),-0.106
15,MAP3K7 (UniProt O43318),-0.038
16,MAPKAPK3 (UniProt Q16644),0.002
17,MAPK14 isoform 2 (UniProt Q16539),1.37 (active)
18,ITIH4 (UniProt Q14624),0.039
19,MAGEA9 (UniProt P43362),0.074
20,IMMT isoform 4 (UniProt Q16891),-0.019

row,Target,log2 fold change
1,MEPCE (UniProt Q7L2J0),-0.116
2,LSS (UniProt P48449),0
3,LONP2 (UniProt Q86WA8),0.024
4,KDM3B (UniProt Q7LBC6),-0.136
5,LARP4B (UniProt Q92615),-0.072
6,LDLR (UniProt P01130),0.056
7,IRF2BPL (UniProt Q9H1B7),-0.034
8,LTN1 isoform 3 (UniProt O94822),-0.122
9,LARP7 isoform 3 (UniProt Q4G0J3),-0.063
10,LNPK (UniProt Q9C0E8),0.052
11,MAP2K3 isoform 3 (UniProt P46734),-0.04
12,MICU2 (UniProt Q8IYU8),-0.102
13,MGST3 (UniProt O14880),0.069
14,KSR1 (UniProt Q8IVT5),-0.228
15,IWS1 (UniProt Q96ST2),-0.054
16,MFN1 (UniProt Q8IWA4),-0.054
17,MARK3 (UniProt P27448),-0.104
18,MDC1 (UniProt Q14676),0.398
19,MAP4 (UniProt E7EVA0),0.168

# Compound: Cc1ncc(-c2ccnc(Nc3ccc(S(C)(=O)=O)cc3)n2)n1C(C)C
# Assay: as above
# Outline: as §1
row,Target,log2 fold change
1,LUC7L2 (UniProt Q9Y383),-0.007
2,ILF3 isoform 7 (UniProt Q12906),0.297
3,MAGOHB (UniProt Q96A72),0.138
4,KDM5D isoform 3 (UniProt Q9BY66),-0.047
5,LIMD1 (UniProt Q9UGP4),-0.008
6,MED1 (UniProt Q15648),-0.217 (active)
7,MCL1 (UniProt Q07820),-0.079
8,LIMA1 isoform 4 (UniProt Q9UHB6),0.052
9,LMBRD1 (UniProt Q9NUN5),0.026
10,KIF13A (UniProt Q9H1H9),0.008
11,MARCKSL1 (UniProt P49006),0.009
12,LARP4 isoform 4 (UniProt Q71RC2),-0.028
13,KIF21A isoform 4 (UniProt Q7Z4S6),0.037
14,LEMD3 (UniProt Q9Y2U8),0.037
15,MAP3K7 (UniProt O43318),0.059
16,MAPKAPK3 (UniProt Q16644),-0.032
17,MAPK14 isoform 2 (UniProt Q16539),0.037
18,ITIH4 (UniProt Q14624),0.225
19,MAGEA9 (UniProt P43362),-0.034
20,IMMT isoform 4 (UniProt Q16891),0.003

row,Target,log2 fold change
1,MEPCE (UniProt Q7L2J0),-0.123
2,LSS (UniProt P48449),0.013
3,LONP2 (UniProt Q86WA8),-0.065
4,KDM3B (UniProt Q7LBC6),0.042
5,LARP4B (UniProt Q92615),-0.092
6,LDLR (UniProt P01130),-0.064
7,IRF2BPL (UniProt Q9H1B7),-0.029
8,LTN1 isoform 3 (UniProt O94822),-0.052
9,LARP7 isoform 3 (UniProt Q4G0J3),-0.249
10,LNPK (UniProt Q9C0E8),-0.007
11,MAP2K3 isoform 3 (UniProt P46734),-0.049
12,MICU2 (UniProt Q8IYU8),-0.001
13,MGST3 (UniProt O14880),-0.056
14,KSR1 (UniProt Q8IVT5),-0.021
15,IWS1 (UniProt Q96ST2),0.311 (active)
16,MFN1 (UniProt Q8IWA4),0.02
17,MARK3 (UniProt P27448),-0.11
18,MDC1 (UniProt Q14676),-0.191
19,MAP4 (UniProt E7EVA0),-0.018
